Measurements: PubChem BioAssay AID1272365 (Small Molecule Screening Facility, UW Madison, 2018)
Values joined by “and” are separate entries in the source; they are usually repeats but may differ in a detail not shown here. Identical values can stand only once. Out of some 430,000 compounds screened, about 2,600 (0.6%) were called active. The full list was thinned out, with actives kept by preference. Values without a mark were called inactive. No stated cut-off is given here; in the data, active means inhibition mostly above about 37% (no sharp cut-off); inactive means mostly below about 20%.

test system: PriA–SSB C-terminal tail interaction (Klebsiella pneumoniae); assay: blocks PriA binding to SSB C-terminal tail, primary screen, biochemical, AlphaScreen (AID 1272365); conditions: AlphaScreen SSBct-PriA binding, biotinylated peptide; at 33 µM, active compounds read high;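 on inhibition: plate controls were negative control peptide for no effect and reference peptide for full effect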

Going from Cc1ccc(NC(=O)Cc2csc(SCC(=O)c3ccc4c(c3)OCO4)n2)cc1F to CN(C)C(CNC(=O)Nc1ccc2c(c1)OCO2)c1ccsc1 (stereo unspecified), the inhibition falls from 0% to -7%.

Compared with CC1CCN(c2ccc(C(=O)Nc3nnc(C4CC4)s3)cc2[N+](=O)[O-])CC1, O=C(Nc1ccccc1)N1CCC(c2nnc(C3CC3)s2)CC1 is higher in inhibition: -10.1% for the first, -7% for the second.

Compared with O=C(NCc1cccnc1-c1cccs1)c1ccccn1, c1ccc(-c2nc3ccc4ncccc4c3nc2-c2ccccc2)cc1 is lower in inhibition: -5% for the first, -12% for the second.

Going from COC(=O)C1CCN(C(=O)C(=O)c2c[nH]c3ccccc23)CC1 to CC(C)CS(=O)(=O)C1CCN(C(=O)c2cccc(Oc3ccc(F)cc3)c2)CC1, the inhibition falls from 6% to -1%.

Compared with CCOc1ccc(C(=O)NCCNC(=O)c2ccc(NC(C)=O)cc2)cc1OCC, CCOC(=O)CSc1nnc(CNC(=O)Cc2ccccc2)n1-c1ccccc1OC is higher in inhibition: -15% for the first, -1.32% for the second.

Going from COc1c2ccc(C(=O)NCC3CCCN3c3nc4ccccc4o3)cc2nn1C (stereo unspecified) to CCCn1c(=N)n(CC(=O)c2ccc(Cl)c(Cl)c2)c2ccccc21, the inhibition rises from -11% to -3.72%.

Compared with Cc1ccc(/C=C/S(=O)(=O)N2CC(S(=O)(=O)c3ccc(F)cc3)C2)cc1, COc1ccc(S(=O)(=O)NCc2ccccc2-c2ccsc2)cc1Cl is lower in inhibition: -9% for the first, -26% for the second.

Compared with N#CCCSc1ccccc1NC(=O)c1ccc([N+](=O)[O-])o1, O=C1COc2ccc(C(=O)COC(=O)c3ccccc3Cl)cc2N1 is higher in inhibition: -9% for the first, -1.39% for the second.

Going from COc1ccc(-c2cnc(SCC(=O)Nc3nccs3)n2-c2cccc(Cl)c2)cc1 to CCCCC[n+]1ccn(C2=C([O-])c3ccccc3C(=O)C2=NS(=O)(=O)c2ccccc2)c1, the inhibition falls from -6% to -14.3%.

Work on O=C(NCCN1CCOC(c2ccccc2)C1)C1CC1 (stereo unspecified) yielded an inhibition of -7%.

With O=C(Nc1nncs1)c1ccccn1 the inhibition was 98% (active).
In the case of O=C(Nc1nnc(C2CC2)s1)c1ccccn1, the inhibition is reported as 90.3% (active).
With O=C(Nc1nncs1)c1ccc(S(=O)(=O)NC2CC2)cc1 the inhibition was 0% and -28%.
In the case of CCOC(=O)CSc1ncc(-c2ccc(OC)cc2)n1-c1ccccc1C, the inhibition is reported as 53% (active).
In the case of Cc1ccnc(N/C=C(/NC(=O)c2ccccc2)C(=O)N/N=C/c2ccc(Cl)cc2)n1, the inhibition is reported as “inactive”.
In the case of O=C(CN1CC(=O)Oc2ccccc21)OCC(=O)c1ccc(Cl)c(Cl)c1, the inhibition is reported as 93.6% (active).
For c1ccc(-c2cn3c(n2)CCc2ccc4cccnc4c2-3)cc1, the inhibition was 39.4% (active).
